In PubChem BioAssay AID651995 (Sanford-Burnham Center for Chemical Genomics, 2013):
About 480 (19%) of roughly 2,500 compounds were called active.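 The calls were made as follows: active = mean inhibition above about 25% (limit read from the data); inactive = the rest.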 The full list was thinned out, with actives kept by preference.

Assay: Wnt3a reporter signal inhibition, confirmation, counter-screen for Gli-SUFU antagonist project, Wnt-LIGHT cells, luminescence, single concentration (AID 651995)
Conditions: Wnt3a-driven luciferase reporter, at 6.25 µM, stronger effect = higher value

Row | SMILES | inhibition
1 | CCOc1cccc(=NC2CCCCC2)c2c(C)[nH]c(C)c12 | 26.5% (active)
